About 83,000 compounds went through this panel and 20% of them were active in at least one assay; those are over-represented in the sample as a whole.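 96-well plates, one dose, 48 hours. Percent growth reported; active if below 10.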 Values without a mark were called inactive. Active and inactive are the calls of the source.
tested on: HL-60(TB) leukemia; experiment: NCI-60 one-dose screen, 48 h (100 = growth as untreated, 0 = no growth, -100 = all killed); conditions: 10 µM unless noted

Point of comparison: `C[n+]1ccccc1C[n+]1ccccc1`, growth 90.9%. Against it:
- CS(=O)(=O)Nc1cc(-c2ccc3ncnc(Nc4ccc5c(cnn5Cc5ccc(F)cc5)c4)c3c2)cnc1Cl — lower, 23%
- COC(=O)c1cc(-c2ccc(Cl)c(Cl)c2)[nH]c(=O)c1C#N — higher, 101%
- O=C(Oc1cccnc1)c1ccsc1Nc1ccnc(C(F)(F)F)c1 — lower, 25.9%
- Clc1ccc(-c2cnc3nonc3n2)s1 — lower, 29%
- CCCn1c(=O)c2c(nc(-c3cccc(OCCCCl)c3)n2C)n(CCC)c1=O — higher, 107%
- O=[N+]([O-])c1ccc2c(c1)Cc1cc(I)ccc1-2 — higher, 92.8%
- N#CC(Cc1cccc2ccccc12)c1cc2ccccc2[nH]1 (stereo not given) — higher, 96.4%
- O=c1[nH]c(=O)c2[nH]c(=O)[nH]c2[nH]1 — higher, 100%
- O=C(O)c1cc(N=Nc2ccc(-c3ccc(N=Nc4c(S(=O)(=O)O)cc5ccc(Nc6ccccc6)cc5c4O)cc3)cc2)ccc1O — higher, 98.9%
- CCN(CC)CCC(=O)Nc1cccc2c1C(=O)c1c(c(O)c3ccccc3c1O)C2=O — lower, 27.8%
- CCCC(CC)(C(=O)Nc1ccc2nc(C)cc(N)c2c1)C(=O)Nc1ccc2nc(C)cc(N)c2c1 — higher, 100%
- O=c1cc(-c2ccc(Cl)cc2)[nH]c2ccccc12 — lower, 44.3%
- CCOC(=O)c1ccc(-c2ccc3cc(OC)ccc3c2)nc1C — higher, 91.2%
- O=C1COCCN1c1ccc(NCc2cn(Cc3cccc4ccccc34)c3ccccc23)cc1 — higher, 96.4%
- Cc1ccc(S(=O)(=O)OCCCOS(=O)(=O)c2ccc(C)cc2)cc1 — lower, 54.4%
- CC(CCC(=O)O)(NC(=O)c1ccc([N+](=O)[O-])cc1)C(=O)O (stereo not given) — higher, 94.9%
- COc1cc(NC(=O)c2cncnc2Nc2ccc3c(ccn3Cc3cccc(F)c3)c2)cc(OC)c1 — lower, 21%
- Cc1nc2scc(-c3ccccc3)n2c(=O)c1CCO — higher, 112%
- COc1cc(-c2cc(/C=C/C(=O)c3ccc(F)c(F)c3)[nH]n2)cc(OC)c1OC — lower, 82.6%
- Cc1nc(Nc2ccc(Cl)cc2)c2cnn(-c3ccccc3)c2n1 — higher, 102%
- NC(=O)N1N=C(c2ccc(Cl)cc2)CC1c1cn(-c2ccccc2)nc1-c1ccc(Cl)cc1 (stereo not given) — lower, 80.9%
- COc1ccc(-n2c(/C=C/c3ccc(O)c(OC)c3)cc(/C=C/c3ccc(O)c(OC)c3)nc2=O)cc1 — lower, 33.7%
- COc1ccc(-c2cc(-c3c(C)oc4cc5occc5c(OC)c4c3=O)nc(N)c2C#N)cc1OC — lower, 57.9%
- O=c1cc(-c2ccc(OCc3ccccc3)cc2)oc2c(I)c(OCc3ccccc3)cc(OCc3ccccc3)c12 — higher, 117%
- O/N=C/c1ccncc1 — higher, 110%
- O=S(=O)(CCN1CCOCC1)Nc1cc(-c2ccc3ncnc(Nc4ccc(F)c(Cl)c4)c3c2)cnc1Cl — lower, 27.3%
- CCN(CC)c1ccc(/C=N\NC(=O)c2cccc(Nc3ccnc(C(F)(F)F)c3)c2)c(O)c1 — lower, 69.2%
- Cc1cc(Nc2nc(N[C@@H](C)c3ncc(F)cn3)ncc2Cl)n[nH]1 — lower, 54.2%

`Oc1ccc(C#CCOc2ccccc2)cc1CNCCN(Cc1ccccn1)Cc1ccccn1` was tested, and the growth was -13.6% (active).
With `CCOC(=O)/C=C/c1ccc([N+](=O)[O-])o1` the growth was -4.64% (active).
`CC(C)N(CCNc1nc(C(Cl)(Cl)Cl)nc2cc(Cl)ccc12)C(C)C` was tested, and the growth was -0.349% (active).
For `C=C1C(=O)O[C@H]2[C@H]1CC/C(COC(=O)NCc1ccc(Cn3c(=O)sn(-c4ccccc4)c3=O)cc1)=C\CC[C@@]1(C)O[C@@H]21`, the growth was -25.2% (active).
In the case of `COC(=O)CNc1nc(N(C)O)nc(N(C)O)n1`, the growth was -7.42% (active).
For `COc1ccc(C2(Cl)c3ccccc3N(c3ccccc3)c3ccccc32)cc1`, the growth was -22.3% (active).
For `Cc1ccc(NS(=O)(=O)c2ccc(-c3cnc(C4CC4)o3)cc2)cc1C`, the growth was -1.17% (active).
For `O=C(/C=C/c1cccc(B(O)O)c1)c1cccc(B(O)O)c1`, the growth was -13.8% (active).
`COc1ccc2[nH]c(C(=O)N3CCN(C(=O)OCc4ccc5c(Br)cc(Br)c(O)c5n4)CC3)cc2c1` was tested, and the growth was -42.1% (active).
In the case of `COC(=O)[C@H](C)NC(=O)NC(=O)NC(=O)CI`, the growth was -51% (active).
With `O=C(NCCN1CCC(O)CC1)c1cc2c(o1)C(=O)c1ccccc1C2=O` the growth was -13.9% (active).
